Laboratory results from PubChem BioAssay (Tox21).
Unmarked numbers belong to inactive results. Calls of active or inactive are those of the source. The call rests on the fitted dose curve; in most records, active means well fitted curve in the direction sought with a large enough effect in the repeat runs; inconclusive means weak or mixed curves; inactive means flat fitted curve, though single readings scatter.

Assay: qHTS assay to test for compound auto fluorescence at 460 nm (blue) in HEK293 cell free culture (AID 720681)
Conditions: cell-free medium, autofluorescence 405/460 nm (blue); series mostly up to 91.3 µM; fluorescence, % of fluorescent control: at the top concentration
Procedure, shortened: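 Blue fluorescence (Ex 405/Em 460 nm, triamterene-equivalent) was read immediately after pin transfer of compound or DMSO into medium (DMEM, 10% FBS) without cells.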
On the % scale 0 is the no-effect control and ±100 the full control effect.

SMILES | fluorescence, % of fluorescent control | Potency
C=C(C)C(=O)OCCC(F)(F)C(F)(F)C(F)(F)C(F)(F)C(F)(F)C(F)(F)F | -0.126% | 
COC1CCC=CO1 (configuration not stated) | -0.09% | 
CNCc1ccc(NC(=O)c2c[nH]c3c2C(=O)CCC3)cc1 | 0.0689% | 
Cc1ccc(NC(=O)N(C)C)cc1NC(=O)N(C)C | -0.0071% | 
N[C@@H](Cc1cc(I)c(O)c(I)c1)C(=O)O | 0.0704% [at 46 µM] | 
CCC(C)(C)C(=O)O | 0.0289% | 
CNS(=O)(=O)c1cc(C(=O)N2CCC(CCN3C4CCC3CC(n3c(C)nc5ccccc53)C4)(c3cccc(F)c3)CC2)c(Cl)cc1F (configuration not stated) | -0.229% | 
O=[N+]([O-])c1ccc2ncccc2c1 | 0.0948% | 
C[C@@H]1[C@H](O)[C@@H](C)/C=C/C=C\C=C\C=C\C=C\C=C\C=C\[C@H](O[C@@H]2O[C@H](C)[C@@H](O)[C@H](N)[C@@H]2O)C[C@@H]2O[C@](O)(C[C@@H](O)C[C@@H](O)[C@H](O)CC[C@@H](O)C[C@@H](O)CC(=O)O[C@H]1C)C[C@H](O)[C@H]2C(=O)O (stereo in doubt) |  | inactive
COc1cc(C(C)=O)ccc1OCCCN1CCC(c2noc3cc(F)ccc23)CC1 | -0.0219% [at 46 µM] | 
CC(C)(C)NCC(O)COc1cccc2c1C[C@H](O)[C@H](O)C2 (some centres not stated) | 0.0347% [at 18.6 µM] | 
Nc1ccn([C@H]2CS[C@@H](CO)O2)c(=O)n1 |  | inactive
Cc1cc([N+](=O)[O-])ccc1N | 0.0074% | 
CC1CCCO1 (configuration not stated) | -0.0253% | 
O=C1OC(=O)c2c(Br)c(Br)c(Br)c(Br)c21 | -0.0779% | 
Oc1ccc2c(c1)Cc1ccccc1-2 | -0.119% | 
CC(C)COC(=O)c1ccc(O)cc1 | 0.0398% | 
CN1CCCN(C(c2ccccc2)c2ccc(Cl)cc2)CC1 (configuration not stated) | -0.009% [at 46 µM] | 

SMILES | fluorescence, % of fluorescent control | Potency
CC[C@H]1OC(=O)[C@H](C)[C@@H](O[C@H]2C[C@@](C)(OC)[C@@H](O)[C@H](C)O2)[C@H](C)[C@@H](O[C@@H]2O[C@H](C)C[C@H](N(C)C)[C@H]2O)[C@](C)(O)C[C@@H](C)CN(C)[C@H](C)[C@@H](O)[C@]1(C)O |  | inactive
O=C(O)c1ccc(O)cc1O | -0.0896% | 
Nc1cccc2c(N)cccc12 | 0.396% | 
C=CCOC(=O)COCCC(C)C | -0.122% | 
CC(C(=O)O)c1ccc(C(=O)c2cccs2)cc1 (configuration not stated) | -0.0817% [at 18.6 µM] | 
CC(=O)N[C@@H](Cc1ccc(O)cc1)C(=O)O | -0.0041% [at 46 µM] | 
O=C(c1ccccc1)C1CCC1 | -0.0174% | 
CCCCCCCC(=O)OCCCCCC | -0.199% | 
CCC(Cl)CC(Cl)C(Cl)C(Cl)C(Cl)C(C)Cl (configuration not stated) | 0.102% [at 13.4 µM] | 
CCSC(=O)N(CC)CC | -0.0619% | 
COc1ccc(C2C(=O)c3ccccc3C2=O)cc1 | 0.017% [at 46 µM] | 
CCCCCCCC/C=C\CCCCCCCC(=O)OCCO | 0.0278% [at 95.7 µM] | 
CCCCCc1ccco1 | 0.61% | 
COc1ccc(CCN(C)CCCN2CCc3cc(OC)c(OC)cc3CC2=O)cc1OC | -0.0462% [at 46 µM] | 
CC(C)(C)S | 0.0461% [at 95.7 µM] | 
O=C(Oc1ccccc1)c1ccc2ccccc2c1O | 0.168% | 
CC(C)(O)CCc1ccccc1 | -0.0152% | 
CC(=O)OCC(C)C | -0.168% | 

Assay: qHTS assay to test for compound auto fluorescence at 535 nm (green) in HEK293 cell free culture (AID 720682)
Conditions: cell-free medium, green autofluorescence 485/535 nm, stronger effect = higher value; series mostly up to 91.3 µM; activity change: at the top concentration
Procedure, shortened: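 No cells present: wells hold DMEM supplemented with 10% FBS, into which compound or vehicle is pinned. Green emission is then recorded (485 nm excitation, 535 nm emission) and scaled to fluorescein.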

SMILES | activity change | outcome
C=C(C)C(=O)OCCC(F)(F)C(F)(F)C(F)(F)C(F)(F)C(F)(F)C(F)(F)F | 0.0163% | 
COC1CCC=CO1 (configuration not stated) | -0.0185% | 
CNCc1ccc(NC(=O)c2c[nH]c3c2C(=O)CCC3)cc1 | -0.0924% | 
Cc1ccc(NC(=O)N(C)C)cc1NC(=O)N(C)C | -0.0185% | 
N[C@@H](Cc1cc(I)c(O)c(I)c1)C(=O)O | -0.0116% [at 46 µM] | 
CNS(=O)(=O)c1cc(C(=O)N2CCC(CCN3C4CCC3CC(n3c(C)nc5ccccc53)C4)(c3cccc(F)c3)CC2)c(Cl)cc1F (configuration not stated) | 0.0834% | 
O=[N+]([O-])c1ccc2ncccc2c1 | 0.0066% | 
COc1cc(C(C)=O)ccc1OCCCN1CCC(c2noc3cc(F)ccc23)CC1 | 0.0028% [at 46 µM] | 
CC(C)(C)NCC(O)COc1cccc2c1C[C@H](O)[C@H](O)C2 (some centres not stated) | 0.0167% [at 18.6 µM] | 
Nc1ccn([C@H]2CS[C@@H](CO)O2)c(=O)n1 |  | inactive
Cc1cc([N+](=O)[O-])ccc1N | 0.0599% | 
CC1CCCO1 (configuration not stated) | 0.111% | 
Oc1ccc2c(c1)Cc1ccccc1-2 | 0.0045% | 
CC(C)COC(=O)c1ccc(O)cc1 | -0.126% | 
CN1CCCN(C(c2ccccc2)c2ccc(Cl)cc2)CC1 (configuration not stated) | -0.0548% [at 46 µM] | 
CC[C@H]1OC(=O)[C@H](C)[C@@H](O[C@H]2C[C@@](C)(OC)[C@@H](O)[C@H](C)O2)[C@H](C)[C@@H](O[C@@H]2O[C@H](C)C[C@H](N(C)C)[C@H]2O)[C@](C)(O)C[C@@H](C)CN(C)[C@H](C)[C@@H](O)[C@]1(C)O |  | inactive

SMILES | activity change | outcome
O=C(O)c1ccc(O)cc1O | 0.0408% | 
Nc1cccc2c(N)cccc12 | 0.35% | 
CC(C(=O)O)c1ccc(C(=O)c2cccs2)cc1 (configuration not stated) | -0.0028% [at 18.6 µM] | 
CC(=O)N[C@@H](Cc1ccc(O)cc1)C(=O)O | 0.0191% [at 46 µM] | 
O=C(c1ccccc1)C1CCC1 | -0.0243% | 
CCCCCCCC(=O)OCCCCCC | 6.3e-05% | 
CCC(Cl)CC(Cl)C(Cl)C(Cl)C(Cl)C(C)Cl (configuration not stated) | -0.0067% [at 13.4 µM] | 
CCSC(=O)N(CC)CC | 0.0068% | 
COc1ccc(C2C(=O)c3ccccc3C2=O)cc1 | -0.0675% [at 46 µM] | 
CCCCCCCC/C=C\CCCCCCCC(=O)OCCO | 0.0888% [at 95.7 µM] | 
CCCCCc1ccco1 | 0.304% | 
COc1ccc(CCN(C)CCCN2CCc3cc(OC)c(OC)cc3CC2=O)cc1OC | -0.118% [at 46 µM] | 
CC(C)(C)S | 0.0223% [at 95.7 µM] | 
O=C(Oc1ccccc1)c1ccc2ccccc2c1O | -0.0117% | 
CC(C)(O)CCc1ccccc1 | 0.0034% | 
